Here are results for four molecules from PubChem BioAssay.

Activity calls are given as the source filed them.

Test [1] is described as follows: compound effects on differentiated 3T3-L1 adipocyte viability – cell-based, 3T3-L1 adipocytes, calcein-AM fluorescence, 48 h, basal, profiling panel (AID 1163). Particulars: 3T3-L1 adipocytes viability, higher = more signal.
Test [2] can be described thus: compound effects on hepatocellular carcinoma cell viability – HepG2, calcein-AM fluorescence, 48 h, basal, profiling panel (AID 1164). Particulars: higher = more signal.
Test [3] in a line: compound effects on multiple myeloma cell viability – MM1S, calcein-AM fluorescence, 48 h, basal, profiling panel (AID 1165).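 Further: viability of MM1S multiple myeloma cells under basal unstimulated conditions.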 Particulars: higher = more signal.
Test [4] is described as follows: calcein-AM signal in unstimulated myeloma cells – cell-based, calcein-AM fluorescence, 48 h, PK04 Diversity Set, profiling panel (AID 1166).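 Further: cells grown under basal conditions without added stimulus.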 Particulars: RPMI8226 myeloma viability, higher = more signal.
The nature of test [5]: JC-1 mitochondrial signal, unstimulated HepG2 cells – cell-based, JC-1 fluorescence, 24 h, 100 nL compound, profiling panel (AID 1167). Particulars: HepG2 mitochondrial potential, higher = more signal.
Test [6] in a line: JC-1 mitochondrial signal, unstimulated adipocytes – cell-based, JC-1 fluorescence, 3T3-L1 adipocytes, 24 h, 100 nL compound, profiling panel (AID 1168). Particulars: JC-1 mitochondrial fluorescence, higher = more signal, called active from +8 up or from −8 down.
Test [7] can be described thus: JC-1 mitochondrial signal, unstimulated myeloma cells – cell-based, JC-1 fluorescence, RPMI8226, 24 h, 100 nL compound, profiling panel (AID 1169). Particulars: JC-1 mitochondrial potential fluorescence, higher = more signal.
Test [8] is described as follows: JC-1 mitochondrial signal, unstimulated MM1S myeloma – cell-based, JC-1 fluorescence, 24 h, 100 nL compound, profiling panel (AID 1170). Particulars: MM1S mitochondrial potential, higher = more signal.
The nature of test [9]: resazurin metabolic signal in A549 cells – cell-based, resazurin fluorescence, 24 h, PK04 Diversity Set, profiling panel (AID 1171). Particulars: A549 viability, higher = more signal, called active from +8 up or from −8 down. A general note: Resazurin is reduced to fluorescent resorufin, in cell work by metabolically active cells.
Test [10] is described as follows: resazurin metabolic signal in HepG2 cells – cell-based, resazurin fluorescence, 24 h, PK04 Diversity Set, profiling panel (AID 1172). Particulars: HepG2 viability, higher = more signal.
A short description of test [11]: budding yeast growth changes without added modifier – OD600, strain BY4716, 24 h, basal condition, primary screen (AID 1173). Particulars: S. cerevisiae BY4716 growth, OD600, 24 h; higher = more signal, called active from +8 up or from −8 down.
Test [12] is described as follows: viability profiling in MM1S myeloma cells – cell-based, resazurin fluorescence, basal, 24 h, PK04 Diversity Set, profiling panel (AID 1174). Particulars: higher = more signal, called active from +8 up or from −8 down.
For test [13], the target named is Dihydroorotate dehydrogenase (quinone), mitochondrial (Plasmodium falciparum (isolate 3D7)) (UniProt Q08210). The test is described as follows: inhibition of P. falciparum DHODH – biochemical, C-terminal His tag, absorbance 600 nm, primary screen (AID 1175).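 Further: recombinant parasite enzyme with a five histidine tag at its C terminus.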 Particulars: PfDHODH enzyme, DCIP absorbance 600 nm; higher = more signal, called active from +8 up or from −8 down.
Sequence of Dihydroorotate dehydrogenase (quinone), mitochondrial (Plasmodium falciparum (isolate 3D7)) (Q08210 whole entry, looked up): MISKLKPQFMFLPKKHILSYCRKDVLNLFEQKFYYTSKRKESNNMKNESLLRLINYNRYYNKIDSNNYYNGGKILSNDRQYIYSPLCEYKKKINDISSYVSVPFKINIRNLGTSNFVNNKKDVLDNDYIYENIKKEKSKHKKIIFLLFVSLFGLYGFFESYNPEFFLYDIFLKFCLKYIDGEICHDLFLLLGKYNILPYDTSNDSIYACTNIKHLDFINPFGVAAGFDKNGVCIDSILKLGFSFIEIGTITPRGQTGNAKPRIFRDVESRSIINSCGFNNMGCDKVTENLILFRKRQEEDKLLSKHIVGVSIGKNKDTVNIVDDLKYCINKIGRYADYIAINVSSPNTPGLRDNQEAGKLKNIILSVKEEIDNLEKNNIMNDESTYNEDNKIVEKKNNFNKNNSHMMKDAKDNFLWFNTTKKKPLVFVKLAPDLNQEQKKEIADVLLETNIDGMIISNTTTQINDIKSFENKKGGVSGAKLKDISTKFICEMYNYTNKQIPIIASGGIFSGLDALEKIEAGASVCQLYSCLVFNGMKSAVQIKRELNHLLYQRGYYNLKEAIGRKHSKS

Test [14] can be described thus: growth modulation of vineyard yeast isolate – strain RM11-1a, OD600, basal, 24 h, primary screen (AID 1177).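 Further: cultures grown under basal conditions with no added stressor.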 Particulars: S. cerevisiae RM11-1a growth, OD600, 24 h; higher = more signal, called active from +8 up or from −8 down.
Test [15] can be described thus: growth of efflux-deficient E. coli DRC39 – strain DRC39, OD650, 24 h, E. coli filamentation inducers, primary screen (AID 1178).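 Further: growth measured as culture turbidity by optical density at 650 nm.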 Particulars: E. coli DRC39 acrAB, higher = more signal, called active from +8 up or from −8 down.
Test [16] in a line: growth of efflux-deficient E. coli DRC39 – strain DRC39, OD650, 48 h, E. coli filamentation inducers, primary screen (AID 1179).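 Further: screen aims at cell division blockers that make cells filament.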 Particulars: E. coli DRC39 delta-acrAB growth, higher = more signal, called active from +8 up or from −8 down.
Test [17] can be described thus: viability profiling in RPMI8226 myeloma cells – cell-based, resazurin fluorescence, basal, 24 h, PK04 Diversity Set, profiling panel (AID 1180).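 Further: RPMI8826 multiple myeloma cell line at 5000 cells per well.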 Particulars: higher = more signal.
Test [18] deals with E3 ubiquitin-protein ligase XIAP (Homo sapiens) (UniProt P98170). The test is described as follows: small molecules binding XIAP protein – biophysical, small-molecule microarray, fluorescence 635 nm, primary screen (AID 1181).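 Further: score merges 667 nm emission and signal to noise over triplicate slides.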 Particulars: higher = more signal.
Sequence of E3 ubiquitin-protein ligase XIAP (Homo sapiens) (P98170 whole entry, looked up, the tested form may be a part): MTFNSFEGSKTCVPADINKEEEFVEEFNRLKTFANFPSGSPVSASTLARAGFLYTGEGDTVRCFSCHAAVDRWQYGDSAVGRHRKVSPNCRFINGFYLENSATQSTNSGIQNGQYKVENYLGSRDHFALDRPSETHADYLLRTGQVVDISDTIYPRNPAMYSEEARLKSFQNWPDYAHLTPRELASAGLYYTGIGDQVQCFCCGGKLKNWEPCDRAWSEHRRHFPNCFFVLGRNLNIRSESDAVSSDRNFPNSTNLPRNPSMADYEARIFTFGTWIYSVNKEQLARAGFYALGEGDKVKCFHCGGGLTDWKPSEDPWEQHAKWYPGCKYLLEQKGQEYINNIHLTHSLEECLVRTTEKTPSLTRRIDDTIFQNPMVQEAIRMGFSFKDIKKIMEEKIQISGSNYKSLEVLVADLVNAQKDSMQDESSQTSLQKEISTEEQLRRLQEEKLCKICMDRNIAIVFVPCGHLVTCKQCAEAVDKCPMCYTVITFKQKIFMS
For test [19], the system named is XIP peptide (Xip251-270) binding. As to the kind of experiment: XIP fragment 251-270 binding compounds – biochemical, small-molecule microarray, fluorescence 635/667 nm, 0.1 µg/mL protein, primary screen (AID 1182). Particulars: fluorescent protein binding, 635 nm, higher = more signal, called active from +8 up or from −8 down.
In another test the test system is XIP peptide (Xip251-270). The test is described as follows: compounds binding XIP fragment 251-270 – biochemical, small-molecule microarray, fluorescence 635/667 nm, 0.5 µg/mL protein, primary screen (AID 1183). Particulars: fluorescence 635 nm, higher = more signal.

For the molecule `COC(=O)[C@@]1(CCC(=O)OC(C)(C)C)COC(c2ccc(OCCCO)cc2)=N1`, the z-score in [1] was 1.52; in test [2], -0.528; in test [3] it was 0.203; in [4] it was -0.0712; in test [5], -0.407; in [6], -0.0189 (inactive). In addition, the z-score in test [7] was 0.614; in test [8], 0.396; in test [9] it was 0.307 (inactive); in test [10], 0.863; in [11] it was -1.27 (inactive); in test [12] it was 0.867 (inactive). In addition, the z-score is -0.612 (inactive) in test [14], 2.83 (inactive) in [15], 1.14 (inactive) in [16] and 1.1 in test [17]. For the same molecule, the composite z-score in [13] is -0.402 (inactive); in test [18] it was -0.217; in [19] it was -0.191 (inactive); in the test with XIP peptide (Xip251-270), -1.66.
Take `O=C(N1CCCCC1)[C@@]1(Cc2ccccc2)N=C(c2ccc(OCCCO)cc2)O[C@H]1c1ccccc1`: the z-score in test [1] is 1.33; in test [2], -2.47; in test [3] it was -3.48; in [4] it was -3.78; in test [5] it was -1.61; in test [6] it was 0.804 (inactive). The z-score is -0.982 in [7]; -2.56 in test [8]; 0.935 (inactive) in [9]; 0.569 in test [10]; -0.635 (inactive) in test [11]; -3.06 (inactive) in [12]. For the same molecule, the z-score in [14] was 0.895 (inactive); in test [15], 1.97 (inactive); in test [16], 0.242 (inactive); in test [17], -5.21. Besides, the composite z-score was 0.31 (inactive) in test [13], -0.0448 in [18], 0.764 (inactive) in test [19] and 0.66 in the test with XIP peptide (Xip251-270).
In the case of `Cc1ccc(N2C(=O)c3ccccc3[C@](C)(C(=O)NC3CC3)[C@@H]2c2ccc(CO)cc2)nc1`, the z-score is 0.995 in test [1]; 0.0786 in test [2]; 0.47 in test [3]; 0.442 in test [4]; 0.587 in [5]; -0.73 (inactive) in test [6]. For the same molecule, the z-score was 0.36 in test [7]; 0.259 in test [8]; 1.1 (inactive) in [9]; 0.403 in test [10]; -1.76 (inactive) in [11]; 1.55 (inactive) in test [12]. Also, the z-score in [14] is -0.224 (inactive); in test [15], 0.256 (inactive); in test [16], 0.143 (inactive); in [17], 1.51. Further, the composite z-score was 0.0264 (inactive) in test [13], 0.0253 in test [18], -0.485 (inactive) in [19] and -0.777 in the test on XIP peptide (Xip251-270).
For the molecule `[N-]=[N+]=NCc1ccccc1C[C@@]1(C(=O)O)N=C(c2ccc(OCCCO)cc2)O[C@@H]1c1ccccc1`, the z-score in test [1] is 0.298; in test [2] it was -0.187; in test [3], -0.139; in test [4] it was 0.0527; in test [5], -0.586; in [6] it was 0.493 (inactive). Besides, the z-score in test [7] is -0.497; in test [8], 0.394; in [9], 0.946 (inactive); in test [10], 0.458; in [11], -3.34 (inactive); in test [12], 0.954 (inactive). Further, the z-score in test [14] is -1.01 (inactive); in test [15], 2.63 (inactive); in test [16], 1.26 (inactive); in [17], 0.903. Further, the composite z-score in test [13] was 0.0567 (inactive); in test [18] it was 0.188; in test [19], 1.35 (inactive); with XIP peptide (Xip251-270), 0.687.
